# The supplement of paper PMC8387472
# Structures can show the parent of a compound that is named as a salt.
# Tested on: 24.0 GACCACAGCCCCCAGCAGGGGAGGCCCCCAGCAGGGGAGGCCCACACCTGCCCCAGCACCT
# Test: fraction of 1-bp insertions among edited reads; higher = more 1-bp insertion outcomes
# Details: mESC; 2uM; 72 h treatment, harvest day 5
row,SMILES,fraction of 1-bp insertions among edited reads
1,CC(=O)O/N=C1\C(=O)N(Cc2cc(Cl)ccc2Cl)c2ccc(Cl)cc21,0.0444
2,CCCCOc1c(C(=O)c2c(F)cc(C)cc2F)c[nH]c2nncc1-2,0.0164
3,Nc1cc(F)ccc1NC(=O)c1ccc(CNC(=O)/C=C/c2cccnc2)cc1 [Tucidinostat (Chidamide)],0.103
4,Cc1cc(C)nc(SCC(=O)Nc2ncc(Cc3cccc4ccccc34)s2)n1,0.105

# Tested on: 6.0 (DMSO control at this site: 1-bp insertion 0.296, MH deletion 0.491, edited 0.076) ACGATTGGCCCCCACAAAGCGGACCAGCCAGCGTGCTAGGGAATAAGGCCAACTTGCACCC
# Test: as above
# Details: mESC; 2uM; 72 h treatment, harvest day 5
row,SMILES,fraction of 1-bp insertions among edited reads
1,Cc1cccc(CC(=O)N2CCc3c2ccc(-c2cn(C)c4ncnc(N)c24)c3F)n1,0.337
2,CCc1c2c(nc3ccc(OC(=O)N4CCC(N5CCCCC5)CC4)cc13)-c1cc3c(c(=O)n1C2)COC(=O)[C@]3(O)CC [Irinotecan HCl Trihydrate],0.249
3,O=C(c1cccc(Cl)c1F)N1CCN(Cc2cccc(Nc3nccs3)n2)CC1,0.193
4,Nc1nc2[nH]cc(CCc3ccc(C(=O)N[C@@H](CCC(=O)O)C(=O)O)cc3)c2c(=O)[nH]1 [Pemetrexed],0.152
5,CNc1ccc([N+](=O)[O-])c(Nc2ccc3[nH]ncc3c2)n1,0.269
6,NC(=O)c1ccc2nc(-c3ccc(Oc4ccc(Cl)cc4)cc3)[nH]c2c1 [Chk 2 inhibitor II (BML-277)],0.278
7,CCN1CCN(CC(=O)Nc2ccc(-c3cccc4c(=O)cc(N5CCOCC5)oc34)c3sc4ccccc4c23)CC1,0.0821
8,Cc1ccc(C(=O)NCCCCCC(=O)Nc2ccccc2N)cc1,0.292
9,CC(C)(C#N)c1ccc(N2C(=O)OCc3cnc4ccc(-c5cnc6ccccc6c5)cc4c32)cc1,0.267
10,CCn1c(=O)c(-c2ccc(Cl)cc2Cl)cc2cnc(Nc3ccc(N4CCNCC4)c(F)c3)nc21,0.288
11,O=C1Cc2c([nH]c3ccc(Br)cc23)-c2ccccc2N1 [Kenpaullone],0.274
12,CC(=O)O/N=C1\C(=O)N(Cc2cc(Cl)ccc2Cl)c2ccc(Cl)cc21,0.256
13,S=c1[nH]cnc2nc[nH]c12 [Mercaptopurine (6-MP)],0.285
14,O=c1c(-c2ccc(O)cc2)coc2cc(O)cc(O)c12 [Genistein],0.253
15,O=c1cc(N2CCOCC2)oc2c(-c3ccc4c(c3)OCCO4)csc12,0.201
16,CO[C@H]1/C=C/O[C@@]2(C)Oc3c(C)c(O)c4c(O)c(c(/C=N/N5CCN(C6CCCC6)CC5)c(O)c4c3C2=O)NC(=O)/C(C)=C\C=C\[C@H](C)[C@H](O)[C@@H](C)[C@@H](O)[C@@H](C)[C@H](OC(C)=O)[C@@H]1C [Rifapentine],0.258
17,C[C@@H]1CN(CC(=O)Nc2ccc3c(c2)Cc2cccc(-c4cc(=O)cc(N5CCOCC5)o4)c2S3)C[C@H](C)O1,0.475
18,CCCCOc1c(C(=O)c2c(F)cc(C)cc2F)c[nH]c2nncc1-2,0.258
19,COc1ccccc1-c1cc(Nc2cccc(CS(N)(=O)=O)c2)ncn1,0.281
20,Nc1cc(F)ccc1NC(=O)c1ccc(CNC(=O)/C=C/c2cccnc2)cc1 [Tucidinostat (Chidamide)],0.272
21,S=c1nc[nH]c2nc[nH]c12 [6-Mercaptopurine (6-MP) Monohydrate],0.326
22,Nc1ncnc2c1c(-c1cnc3[nH]ccc3c1)nn2C1CCCC1,0.412
23,Cc1cc(C)nc(SCC(=O)Nc2ncc(Cc3cccc4ccccc34)s2)n1,0.295
